# Source: PubChem BioAssay (National Center for Advancing Translational Sciences (NCATS))
# HTT ATP protect: Huntington cell model cytoprotection by ATP luminescence | 230,000 tested, 0.14% active | PC12 HTT-Q103 induced, cytoprotection, ATP luminescence, 40 h | Potency, µM (highest dose often 56.4 µM), without a hit: cytoprotection (ATP increase), hits mostly activators; further: potency means the concentration at half of the fitted maximal effect; % of control where 0% means no effect; nearly all actives have a fitted effect of over 45% in size
#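 PC12 cells stably carrying ecdysone-inducible Htt exon 1 (Q103)–GFP were induced with 100 nM tebufenozide (final) alongside library compounds in a dose series. Cytoprotection was scored as retained ATP by ATPlite luminescence.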
# PNC assembly inh: inhibitors of perinucleolar compartment assembly; 140,000 tested, 3.1% active; PC3M PTB-GFP, PNC prevalence imaging, 16 h; active compounds read low; AID 2417; activity change (PNC), negative = inhibition, % at 10 µM;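 active means readout at or below -70, meaning at least 70% loss of cells showing the perinucleolar compartment, a nuclear body marking cancer cells; inconclusive means readout between -30 and a set limit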;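 further: plate controls were DMSO wells for no effect and camptothecin positive control wells for full effect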
#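 Compounds are pinned in duplicate onto adhered PC3M cells stably expressing GFP-tagged PTB and incubated 16 h at 37 C. Cells are then fixed, nuclei stained with Hoechst, and PNC-positive cells counted.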
# HttQ103 aggreg: reduces HttQ103-GFP aggregates in PC12 cells; PC12 HttQ103-GFP aggregates, Acumen cytometry, 40 h; Potency, µM (top dose mostly 46.1 µM), for inactives: at the highest dose activity change, negative = inhibition, actives largely listed as inhibitors; 220,000 tested, 1.1% active; further: potency means the concentration at half of the fitted maximal effect; on the % scale 0 is the no-effect control and ±100 the full control effect; nearly all actives have a fitted effect of over 60% in size
#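 Using laser scanning cytometry, GFP-positive aggregates were counted after lysis of PC12 cells induced with 100 nM tebufenozide to express HTT exon 1 Q103–GFP. Compounds were tested in titration.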
# * hit, by the source's call; ? = inconclusive; . = no result given; [ ] = another dose, or the depositor's remark. Shown is part of a subset that was picked to be rich in hits. Unless noted, the call rests on the fitted dose curve; in most records, active means well fitted curve in the direction sought with a large enough effect; inconclusive means small, poorly fitted or top-dose-only effect, or another doubt; inactive means no such curve, though single readings can be large; an effect the other way counts as inactive or inconclusive.
SMILES,HTT ATP protect,PNC assembly inh,HttQ103 aggreg
c1ccc(N2CCN(c3ncnc4sc5c(c34)CCC5)CC2)cc1,-14.3%,16.1,11.2µM*
CCOC(=O)C1CCN(C(=O)CSc2ccc(Cl)cc2)CC1,29.4%[10 µM],-100.0*,-1.5%
CCOC(=O)/C=C/C(=O)Nc1ccc(S(=O)(=O)Nc2c(C)cc(C)cc2C)cc1,-5.0%[10 µM],65.7,-3.9%
CC(=O)Nc1ccc(NS(=O)(=O)c2ccc(C)cc2)c([N+](=O)[O-])c1,-18.9%[10 µM],.,-14.1%[9.22 µM]
O=C(Nc1ncccn1)C12CC3CC(CC(C3)C1)C2,2.3%[10 µM],.,-33.1%[9.22 µM]
C/C(=N\NC(=O)c1ccc(CN2CCc3ccccc3C2)cc1)c1ccccc1O,-170.9%,.,10µM*
CCn1c2ccccc2c2cc(N=C3SC(CC(=O)Nc4ccccc4)C(=O)N3C)ccc21 (centres undefined),-17.1%,-10.6,-3.4%
NC1=NC(=Nc2ccc(S(=O)(=O)N3CCOCC3)cc2)c2ccccc21,-14.2%[10 µM],.,-33.5%[9.22 µM]
CCN(c1cccc(C)c1)S(=O)(=O)c1ccc2c(c1)CCN2C(C)=O,-43.1%,28.8,-19.0%
Cc1cc(-c2ccccc2)n(-c2cc(N/N=C/c3ccccc3O)ncn2)n1,-88.5%[10 µM],-90.6*,8.91µM*
Cc1ccc2c(c1)-c1c(ssc1=S)C(C)(C)N2C(=O)c1ccco1,14.4%[10 µM],-100.0*,-22.1%
CC1=CC(C)(C)N(S(=O)(=O)c2ccc(C)cc2)c2cc(C)ccc21,-81.8%,-95.2*,-9.1%[9.22 µM]
Cc1cc2nnc(SCCCCN3C(=O)c4ccccc4C3=O)n2c2ccccc12,-13.9%,?,5.4%
Cc1cc(N2CCN(c3nc(N4CCOCC4)nc4ccccc34)CC2)c2ccccc2n1,13.9%[0.074 µM],.,.
NC(=O)Cn1nnc(-c2ccccc2NC(=O)c2cnccn2)n1,18.0%,16.8,-1.8%
Brc1c(Br)c(Br)c2n[nH]nc2c1Br,3.4%,.,.
CCOc1cc(CNc2ccc3c(c2)OCCO3)cc(Br)c1OCC,-90.2%,-83.2*,-4.6%
Cc1cc(C(=O)N2CCN(c3ncccc3C#N)CC2)no1,-0.4%[10 µM],.,1.5%[9.22 µM]
CCC(C)(C)n1nnnc1CN1CCN(C(c2ccccc2)c2ccccc2)CC1,11.4%[10 µM],161.6,14.1µM*
Cc1ccc(OCC(=O)Nc2nnn(C)n2)c(C)c1,-0.4%,-22.3,6.7%
CCOc1c(Br)ccc2c1sc1nc[nH]c(=O)c12,10.5%[10 µM],-17.0,11.2µM*
COc1cc2nc(CSc3ncn[nH]3)[nH]c(=O)c2cc1OC,-20.5%,.,-2.3%
CCn1nc(C)c(CN2CCN(Cc3cccc(OC)c3)C(CCO)C2)c1C (centres undefined),12.4%[10 µM],.,8.3%[9.22 µM]
Cc1sc2ncn(CC(=O)Nc3c(F)cccc3F)c(=O)c2c1S(=O)(=O)N1CCC(C)CC1,-31.7%,.,25.3%
Cc1cnc(NC(=O)CSc2nnc(COc3ccccc3)o2)s1,14.1%[10 µM],.,26.7%[9.22 µM]
SMILES,HTT ATP protect,PNC assembly inh,HttQ103 aggreg
COc1ccc(S(=O)(=O)N2CCc3ccccc3C2)cc1OC,-1.8%,-15.1,-0.5%
CC1=NN(c2ccccc2)C(=O)/C1=C\c1c(C)[nH]n(-c2ccccc2)c1=O,-0.7%,20.0,6.2%
O=C(Nc1nc2ccccc2s1)c1ccc(OCC2CCCO2)cc1 (centres undefined),-4.9%[10 µM],25.0,31.6µM*
CC1CCc2sc(NC(=S)NC(=O)c3ccccc3)c(C#N)c2C1 (centres undefined),-1.2%[10 µM],-80.2*,16.1%
O=C(NNC(=S)Nc1ccc(Cl)cc1)c1ccccc1OC(F)F,.,18.3,12.6µM*
NC(=O)C1(N2CCCCC2)CCN(CC(=O)Nc2cc(Cl)ccc2Cl)CC1,33.6%[10 µM],?,-18.7%
COc1cccc(C2C(C(=O)c3cccs3)=C(O)C(=O)N2CCCn2ccnc2)c1OC (centres undefined),-63.1%[10 µM],-96.5*,?
CCOc1ccc(-n2c(N)c(C(=O)NCc3cccnc3)sc2=S)cc1,-0.8%,-14.6,17.1%
O=C(/C=C/c1cn(-c2ccccc2)nc1-c1cccnc1)N1CCCCC1,-29.5%[10 µM],.,13.4%
COc1cccc(-c2nnc(SC(C(=O)c3c[nH]c4ccccc34)c3ccccc3)n2C)c1 (centres undefined),.,9.0,?
CCOC(=O)c1oc2cc(O)c(CC)cc2c(=O)c1-c1cscn1,-33.5%,.,-5.0%
COc1cccc(/C=C/C(=O)OCC(=O)NCc2ccco2)c1OC,.,16.2,20.3%
Cn1c(=O)c([N+](=O)[O-])c(NCc2ccccc2)c2ccccc21,-6.6%[10 µM],?,15.9%
Cn1nc(-c2ccc(Cl)cc2)c2cc(C(=O)NC3CC3)sc21,-23.6%,-86.0*,-15.3%
Cn1c(=O)c2cnc(N3CCOCC3)nc2n(C)c1=O,15.6%[10 µM],-13.6,30.0%
O=C1CCN(CCc2ccccc2)CCN1CCSc1ccc(Br)cc1,0.8%[10 µM],.,12.6%[9.22 µM]
CCOc1cccc(OCCCCn2cnc3ccccc3c2=O)c1,-43.0%,.,-15.3%
Oc1ccccc1-c1cc(C(F)(F)F)[nH]n1,-16.7%[10 µM],.,-23.5%[9.22 µM]
Cc1ccc(CCNC(=O)C2CCCN(S(=O)(=O)c3c(C)nn(C)c3C)C2)cc1 (centres undefined),-2.5%,1.2,-10.4%
CC(C)(C)C(=O)N1N=C(c2cccc(NS(C)(=O)=O)c2)CC1c1cccs1 (centres undefined),?,.,-28.9%
Cc1cc(C)c(OCC(=O)Nc2nnn(C)n2)c(Br)c1,-12.7%[10 µM],-100.0*,2.3%
Cc1ccc(/C=C(/C#N)C(=O)NC(=O)Oc2ccccc2)cc1,16.1%,-101.4*,-15.8%
C/C(Cc1ccccc1)=N/NC(=O)CNC(=O)C(c1ccccc1)c1ccccc1,-0.6%[10 µM],.,-15.8%[9.22 µM]
COc1ccc(N(C(C)=O)c2nc(C)cc(C)c2C#N)c(OC)c1,12.8%[10 µM],.,5.0%[9.22 µM]
COCCNC(=O)c1c[nH]c2cc(OC)c(OC)cc2c1=O,10.6%[10 µM],?,7.1%[9.22 µM]
SMILES,HTT ATP protect,PNC assembly inh,HttQ103 aggreg
COc1ccc(CNC(=O)c2cc(-n3cnnc3)ccc2Cl)cc1,-1.2%[0.074 µM],?,-16.1%
COc1ccc2c(c1)c1ncn(Cc3ccco3)c(=O)c1n2C,-29.4%,85.1,10µM*
COc1ccc(C(=O)Oc2c(CN3CCOCC3)cc(Cl)c3cccnc23)cc1OC,-27.7%,.,.
COc1ccc(-c2c[n+]3c(n2-c2ccccc2)CCCCC3)cc1,16.0%[10 µM],-22.4,?
CCn1cc(Cl)c(C(=O)Nc2cc(C(=O)OC)cc(C(=O)OC)c2)n1,-44.3%,.,?
O=C(NNc1ccc(Cl)cc1)c1cccs1,3.8%[10 µM],.,2.4%[9.22 µM]
COc1ccc(C2c3ccc(O)cc3Oc3ncn(CC(C)C)c(=N)c32)cc1 (centres undefined),-11.9%[10 µM],.,-1.6%[9.22 µM]
COC(=O)c1cnn(-c2nc(OC)cc(OC)n2)c1C,-26.5%[10 µM],?,-17.1%
Cc1ccccc1NC(=O)C1(C)Cc2ccccc2C(=O)O1 (centres undefined),11.5%[10 µM],75.2,-0.8%
C/C=C/c1ccc(OCCOc2cc(C=O)ccc2OC)c(OC)c1,.,-113.4*,?
CCN(c1cccc(C)c1)c1ncnc2nc[nH]c12,0.4%[10 µM],?,8.91µM*
COC(=O)[C@@H]1CC[C@H](C)[C@@H](c2ccc(C)cc2)N1C(=O)c1ccc(/C=N\OC[C@@H](O)[C@H]2O[C@H]3OC(C)(C)O[C@H]3[C@@H]2O)cc1,3.1%[10 µM],.,.
COCCCNC(=O)C1CCCN(S(=O)(=O)c2ccc(C)cc2)C1 (centres undefined),-0.5%[10 µM],-100.0*,-9.7%
